Pf growth 48h = Primary qHTS for delayed death inhibitors of the malarial parasite plastid, 48 hour incubation | P. falciparum luciferase growth in erythrocytes, 48 h | Potency, µM (doses to about 28.7 µM), hits mostly inhibitors | 310,000 tested, 5.9% active | AID 504832, 2011
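Cell-based growth assay: transgenic P. falciparum expressing firefly luciferase, cultured in red cells within RPMI 1640 containing 0.5% w/v Albumax, 24 mM bicarbonate and gentamycin. A drop in luciferase activity indicates inhibition.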
HCMV antiviral = qHTS Assay for inhibitors of the human cytomegalovirus (HCMV). HFF cells, HCMV-luciferase reporter, 72 h; hits give low values. 410,000 tested, 4.5% active. activity change, negative = inhibition, % at 57.5 µM; in the data active means activity change below about -60%; inconclusive means no clear call, values can overlap the other calls; inactive means above about -39%
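Screen run at 2 compound doses on HFFs infected with reporter HCMV, MOI 1 PFU/cell. Luciferase activity from cell lysates at 72 h post infection gave inhibition relative to buffer-only and Salinomycin wells.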
MARV entry inh = qHTS for inhibitors of binding or entry into cells for Marburg Virus; Marburg virus pseudotyped entry inhibition, cell reporter; Potency, µM (series often up to 37.8 µM), most hits filed as inhibitors; 300,000 tested, 1.8% active; calls by dose curve; tested in HEK293 cells
Lassa entry inh = qHTS for Inhibitors of binding or entry into cells for Lassa Virus. Lassa virus pseudotype entry inhibition, cell reporter. Potency, µM (series often up to 37.9 µM), actives largely listed as inhibitors. 300,000 tested, 1.2% active; calls by dose curve; tested in HEK293 cells; further: nearly all actives have a fitted effect of over 50% in size
HCV inh = qHTS Assay for Inhibitors of Hepatitis C Virus (HCV); Huh7.5.1 HCVcc-Cre infection, luciferase reporter, 44 h; Potency, µM (highest dose often 41.8 µM), hits mostly inhibitors; 340,000 tested, 3.4% active
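Cells seeded at 1,000/well and cultured 4 h, then compounds added followed by HCVcc-Cre virus (~0.5 moi). After 44 h further culture, luciferase substrate was added, plates held 15 min at room temperature, and luminescence read for 15 sec.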
Pf growth 96h = Primary qHTS for delayed death inhibitors of the malarial parasite plastid, 96 hour incubation; Potency, µM (doses to about 28.7 µM), usual class: inhibitors; 320,000 tested, 6.9% active; P. falciparum luciferase reporter growth, 96 h
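Erythrocytes infected with luciferase-expressing P. falciparum were dispensed at 2% hematocrit and 0.05% parasitemia (final), then incubated with compounds 96 hours at 37 C in 5% CO2. Luminescence after detection reagent addition reported growth.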
Hits are given with their value; n = inactive; u = inconclusive; x = no result shown; ! = a repeat was not active. A selection: hits, their analogues and other compounds. The true share with any hit is near 14%. Unless noted, the call rests on the fitted dose curve; in most records, active means well fitted inhibition curve with a large enough effect; inconclusive means small, poorly fitted or top-dose-only effect, or another doubt; inactive means no such curve, though single readings can be large or run the other way.

SMILES | Pf growth 48h | HCMV antiviral | MARV entry inh | Lassa entry inh | HCV inh | Pf growth 96h
CC1CCCN(C(=O)CCS(=O)(=O)c2ccc3c(c2)NC(=O)C(C)S3)C1 (stereo not given) | n | x | x | x | u | n
Cc1ccc(C)c(NC(=O)CNC(=O)N2CC(=O)Nc3ccccc32)c1 | n | n | n | n | n | n
C/C(=N\NC(=O)c1ccc(CN2CCOCC2)cc1)c1ccc([N+](=O)[O-])cc1 | n | u | n | n | 11µM | n
COc1ccccc1C(=O)NNC(=S)NC(=O)c1cccs1 | n | -78 | x | x | x | n
Cc1ccc2[nH]c(=O)c(CN(CC3CCCO3)C(=S)Nc3ccccc3)cc2c1 (stereo not given) | u | -78 | u | u | u | n
Cc1cc(Cl)nc2ccc(Cc3ccc4nc(Cl)cc(C)c4c3)cc12 | 2.62µM | n | x | x | 10µM | u
COc1ccc(NC(=O)C2=C(C)Nc3nc(SCc4ccccc4)nn3C2c2cc(OC)ccc2OC)cc1 (stereo not given) | x | -82 | x | u | x | x
COc1cc(Cn2c3ccc(NC(=O)NCCc4ccccc4)cc3c(=O)n2C)ccc1F | x | -68.0 | x | x | x | x
C#CCSc1nsc(SCC#C)c1C#N | u | n | n | n | 11.2µM | u
CCCCNC(=O)CS(=O)Cc1nc(-c2ccc(C)cc2)oc1C (stereo not given) | x | n | x | x | n | n
CC(C)(C)OC(=O)CC1(C#N)c2ccccc2C(Br)=CN1C(=O)c1ccccc1 (stereo not given) | 11.7µM | u | x | x | u | 11.7µM
CC(=O)N1c2ccccc2C(=O)C1N1CCN(c2cccc(C)c2C)CC1 (stereo not given) | x | n | x | u | x | x
COc1cccc(CNC(=O)Cn2c(=O)ccc3cc(S(=O)(=O)N4CCCC4)ccc32)c1 | x | n | x | n | x | x
O=C(CCCCn1c(=O)c2ccccc2n(CC(=O)Nc2ccc(F)cc2)c1=O)NCc1ccco1 | 12µM | n | n | n | n | u
Cc1cc(C)n(-c2nc(NCC(C)O)c3c4c(sc3n2)CCCC4)n1 (stereo not given) | x | n | u | u | 5.62µM | u
Cc1ccc(-c2csc3ncnc(-n4nnc5ccccc54)c23)cc1 | n | u | n | n | n | u
CCCCn1nnnc1C(Nc1ccccc1C(C)=O)C1CC1 (stereo not given) | x | n | x | x | x | x
Cc1nc(N2CCN(c3ccccn3)CC2)c2c(C)c(C(=O)Nc3ccc(Cl)cc3)sc2n1 | u | u | x | x | u | n
COc1ccc2c(c1)c1c(c(=O)n(-c3cccc(C)c3)c(=O)n1CC(=O)NCC1CCCO1)n2C (stereo not given) | x | n | x | n | x | x
CCOC(=O)CCC(NC(=O)CC(=O)NC(CCC(=O)OCC)C(=O)OCC)C(=O)OCC (stereo not given) | n | -96 | x | x | n | n
COCCCN=C1NN=C(c2cc(C)n(-c3ccccc3)c2C)CS1 | 10.4µM | n | n | n | u | 8.28µM
CCCC(=O)Nc1nnc(SCc2cc(=O)c3ccc(C)cc3[nH]2)s1 | x | u | x | n | x | x
CCOc1cc(C2CC(=O)NC3=C2C(=O)C(C(=O)OC)C(C)C3)cc(Cl)c1O (stereo not given) | 1.2µM | n | u | n | n | n
C=C1CC[C@H](O)C/C1=C/C=C1\CCC[C@]2(C)[C@@H]([C@H](C)CCCC(C)C)CC[C@@H]12 | n | x | x | x | x | n
Cc1[nH]c2ccccc2c1-c1nc(-c2ccc(Cl)cc2)nnc1-c1ccccc1 | n | x | x | x | x | n
SMILES | Pf growth 48h | HCMV antiviral | MARV entry inh | Lassa entry inh | HCV inh | Pf growth 96h
COc1ccc(CNC2CC(C)N(C)CC2C)cc1OC (stereo not given) | 10.4µM | n | n | n | n | n
CC(C(=O)N1CCc2ccccc21)N(C)CC(=O)Nc1ccccc1Cl (stereo not given) | u | n | x | x | n | 16.5µM
Cc1ccccc1OC(=O)CSc1nnc(-c2cccs2)o1 | x | n | u | n | x | x
N=C(N)SCCN | n | n | 35µM! | n | n | n
Cc1ccc(OCc2nnc(SCc3nc4ccccc4[nH]3)n2Cc2ccco2)cc1 | u | -69 | u | u | 10µM | 6.6µM
COc1cc(NC(=O)Cn2ncc(Cl)c(Cl)c2=O)c(C)cc1[N+](=O)[O-] | n | -96 | 7.1µM | u | u | n
O=C(Cc1ccc(S(=O)(=O)N2CCOCC2)s1)Nc1cc(Cl)ccc1Cl | 13µM | n | n | n | n | u
CN[C@H](CC(C)C)C(=O)N[C@H]1C(=O)N[C@@H](CC(N)=O)C(=O)N[C@@H]2C(=O)N[C@H]3C(=O)N[C@H](C(=O)N[C@H](C(=O)O)c4cc(O)cc(O)c4-c4cc3ccc4O)[C@H](O)c3ccc(c(Cl)c3)Oc3cc2cc(c3O[C@@H]2O[C@H](CO)[C@@H](O)[C@H](O)[C@@H]2O[C@H]2C[C@](C)(N)[C@H](O)[C@H](C)O2)Oc2ccc(cc2Cl)[C@H]1O | x | x | n | n | x | x
CC(C)(C)Nc1nc(Cl)nc(NC(C)(C)C)n1 | n | n | u | n | n | 15µM

From PubChem
